# How the values were obtained:
# Assay in all cases: PBM binding z-score (relative to random genomic background probes); higher = stronger binding; sequences stand for … in GC…GCGATTGACAGCGTAGAATGAAGG
# [1] = test system: RARb homodimer (NR concentration 270 nM)
# In short: (§1)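 Ligand-free nuclear receptor dimers were applied to custom Agilent 4×180K protein-binding microarrays whose double-stranded probes carried direct-repeat seeds, single-nucleotide variants, half-site ablations and random human genomic background sequences in 34-nt variable regions. Incubation lasted 1 h. Binding z-scores were computed against the random background probes from regression-normalized fluorescence.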
# [2] = test system: RARg:RXRa (NR concentration 270 nM, RXRa partner concentration 90 nM)
# In short: as §1
# [3] = test system: RARg homodimer (NR concentration 270 nM)
# In short: as §1
# [4] = test system: RXRa DBDmut IVT, anti-RXR (DBD mutation: RXRa K156A/R161A, NR concentration 90 nM)
# In short: as §1
# [5] = test system: RXRa homodimer (NR concentration 180 nM)
# In short: as §1
# [6] = test system: THRa:RXRa (NR concentration 90 nM, RXRa partner concentration 90 nM)
# In short: as §1
# [7] = test system: THRa homodimer (NR concentration 90 nM)
# In short: as §1
# [8] = test system: VDR homodimer (NR concentration 270 nM)
# In short: as §1
Sequence,PBM binding z-score [1],PBM binding z-score [2],PBM binding z-score [3],PBM binding z-score [4],PBM binding z-score [5],PBM binding z-score [6],PBM binding z-score [7],PBM binding z-score [8]
CGTCCAAAGTCAATGCTAGGTCAGTGAAAGCATT,2.39,2.4,1.31,0.43,0.344,2.01,0.698,0.435
TCTAGTTGGTCACGGAGGCCACACACGACGGGTA,2.01,1.65,2.06,0.633,1.06,0.977,0.377,0.2
CCTACTGGGCCATCAGGTCATTTATATCAACGTT,2.44,1.8,1.64,0.641,0.891,3.14,3.01,1.61
CCGCCTAGGTCAGGGCCAGTATAGGAGGAACGTT,2.62,2.86,3.33,-0.193,1.74,2.2,0.59,-0.22
TCGAGTAGGTTAGCAATGGGGCATTCAGCTTTCT,0.353,0.194,-0.0673,0.158,0.129,-0.27,-0.716,-0.45
CCGACTGGGGCAAAGGCTACCATACTCAGTACGA,0.592,0.577,0.501,-0.632,0.387,-0.182,-0.604,-0.299
CGTCCAAGGTCAAAGGTCTGTGAAGAGATGACGG,4.1,6.32,6.12,4.3,6.84,4.04,2.11,3.09
CTCGAAAGGTCGGTTGAGGTGAGTTTACGGATAA,2.53,2.78,2.96,1.27,2.12,4.97,1.31,2.25
CCTAATTGGTCAAGGTCACACACGCTATAGGTAC,4.67,4.73,4.86,2.36,4.64,4.34,4.13,3.38
TCATATAGGAAAAGGTGAAAGTCGAACGATATGA,1.17,1.38,1.12,1.03,1.86,0.964,-0.616,0.135
CAACCTAGGTCAGGGCCAGTATAGGAGGAACGTT,2.7,3.49,4.18,0.0707,2.07,2.12,0.435,-0.128
CAAACTAGGTCAAGAGGTCAAAGTGCGCTTCCCG,5.69,8.27,7.86,3.2,8.67,4.46,2.56,4.83
ACTTACTGGTCAACGAGGTTATAGCACGCGTATA,1.88,1.72,1.94,1.16,1.85,2.26,1.22,1.71
TCTTGTAGATCAGCAGGCTAAGAAAGCTGGCCAA,-0.81,-0.564,-0.754,0.38,-0.261,-0.424,-1.21,-0.475
CGAACTAGGTCAGGACAGGACAGTGAAGGATGAT,2.54,2.87,4.34,0.359,1.59,3.71,1.28,-0.189
GCGACTCGGGCAAAGCAGGTTACCATAAGGTTGG,0.473,0.453,0.464,-0.723,0.252,1.87,-0.264,-0.533
TCATATACGTAAACAGGTGAAAGTCCGTAAGTTA,0.865,0.708,0.405,1.91,0.88,0.985,0.342,0.357
TAGCCTAGGTCATGGGGCCAGTATAGTACGCATC,3.29,4.5,4.7,0.621,3.6,3.49,1.43,1.05
ACTGACGGGTCAACGAGGTTATAGCACGCGTATA,3.27,4.88,4.97,1.69,5.11,3.63,0.781,3.7

Sequence,PBM binding z-score [1],PBM binding z-score [2],PBM binding z-score [3],PBM binding z-score [4],PBM binding z-score [5],PBM binding z-score [6],PBM binding z-score [7],PBM binding z-score [8]
ATCGAAAGGTCGATGAGGTGAGTATACACCGTTT,2.52,3.5,3.32,0.841,3.56,3.75,0.943,1.17
TCTGCGAGGTCAGTTGGTCAGCTAACGAGCTGCC,3.86,5,5.42,2.8,3.76,3.22,1.39,2.02
TCTATTAGTTGATTAGGGCTACCGAAACAGCGGA,-0.115,0.318,0.15,0.904,0.363,0.166,-0.0313,0.356
GCTCTGAGGACAAGGTCAGAGCTTTGTCCGTAGA,2.95,3.16,3.63,1.43,2.38,3.95,3.55,1.11
TCCAGTAGGTTACCAATGGGGCATTCAGCTTTCT,0.751,1.45,0.608,0.663,0.815,0.145,-0.653,-0.528
AGTCAAAGTTCAGTACGAGGTAACGTAAAGCACG,3.01,4.32,4.54,3.09,2.66,3.64,1.21,2.62
CATACAGGGTCAGCTGGGCCAGAGTAGGGACGGC,3.31,4.6,4.97,1.48,4.64,3.12,0.678,1.18
CGAACTAGGTCATTGACAGGACATTGAATAGTAA,2.8,4.62,4.56,2.52,2.75,2.9,0.971,1.62
TCATACAGGTAAAGGTGAAAGTCGAACGATATGA,1.73,1.78,1.69,1.17,2.23,1.46,0.0499,0.141
AGAATGAGGTTATACGTAGATCCGGGAAGAAAGT,0.443,1.39,0.944,1.78,1.82,1.94,0.512,0.912
CAGCCTAGGGCAGGGCCAGTATAGGAGGAACGTT,0.0483,-0.0952,0.654,-1.36,-0.507,-0.901,-0.998,-0.621
CCTCGGAGGACAGGAGGTCAGAGCTGTCCGCTTT,3.17,3.42,3.29,0.04,2.07,2.67,0.822,0.982
GCGACTGGGGCATCAGAAGGTTACCATAACTTAA,1.73,1.74,1.06,0.112,0.743,1.24,-0.47,-0.299
ATCTCTAGGTAAAGCTCAGTGAAAGATCGATAGA,-0.225,0.103,0.259,-0.165,-0.128,0.19,-0.0384,-0.271
CCAGACAAGTGAGAAGGTAACTCAGCCTCGATTA,0.174,0.0341,0.205,0.366,0.108,0.152,0.461,0.281
AGATTGAGGTTATTAAGATCAGGGAATTGCGGTC,1.06,1.07,0.837,1.55,1.44,2.37,0.869,1.49
CAAACTAGGTCACCGGAGGGTCAAAGTCCGCATG,5.26,7.83,6.79,1.19,5.89,4.24,2.21,2.78
ATATGTAGGTTAAGGGTCATTCGGGTTGGTTCGC,3.7,4.87,3.3,2.32,6.11,3.39,1.95,5.4
TCTTGTAGATCAATAGAGGTTATGAAAGTGCGCT,1,1.01,0.611,1.05,1.55,2.33,-0.187,0.0483

Sequence,PBM binding z-score [1],PBM binding z-score [2],PBM binding z-score [3],PBM binding z-score [4],PBM binding z-score [5],PBM binding z-score [6],PBM binding z-score [7],PBM binding z-score [8]
ACTTACGGGTCAACGCGGTTATAGCACGCGTATA,3.18,5.42,5.07,1.88,5.68,2.97,0.345,1.45
CATACAGGGTCAGCCAGGCCAGAGTAGGGACGGC,3.14,4.58,4.31,1.4,4.58,3.36,1.19,1.78
AAATGTAGGTTACATCCGGGTCATTCAGGCTATG,2.82,3.7,2,1.3,3.08,3.67,2.22,3.16
TCTATTAGTTGATTAGGGCAATCGAAACAGCGGA,0.402,0.658,0.528,0.966,0.804,0.453,0.15,0.435
ATAAGTAGGTTAGCTGGGGTCATTCAGACTAGGC,3.84,4.16,2.94,1.95,5.34,5.32,3.54,4.63
CCTTACGGGTCACTGACAGGTGATAGCATTTGGA,3.85,5.63,4.84,2.09,6.14,3.23,0.557,1.31
TCTGCTAGGTCAGTTGGTCTGCTAACGAGCTGCC,2.11,1.92,3.27,0.135,0.318,1.08,-0.124,-0.575
GCCGACAGGTGAAACGCAGGTAACTCAGGGTGGC,-0.0352,0.819,0.229,-0.346,0.514,1.35,-0.657,-0.993
ACATGTAGGTTAAGGGTCATTCAGGTTGGTTCGC,3.49,4.68,3.24,2.73,5.95,3.42,2.01,4.91
GATGCTAGGTCAACTGATGGTCAGCTAAAGCTCG,3.45,5.12,5.33,1.06,2.84,2.98,0.992,-0.0193
TCTTGTAGATCAACCAGGTTAAGAAAGCCTGAGT,0.615,0.0614,-0.146,0.718,0.38,0.777,0.123,0.207
AGTCAAAGATCAGGACGAGGTAACGTAAAGCACG,-0.273,0.544,0.425,-0.798,0.431,2.27,1.16,-0.321
TAGCCTAGATCATGGGCCAGTATACCACGCGAAC,-0.389,-0.301,-0.388,-0.748,-0.39,-0.674,-0.848,-0.532
TCTAGTTGTTCAAAGGTCACACACTCGAAATGCG,5.28,6.3,6.07,2.05,7.19,4.11,2.21,2.78
TCTTGTAGATCAAAGGTTAAGCAAGCCGAAGCCT,1.9,1.98,0.759,0.824,3.56,1.51,-0.503,-0.138
CTCCCAAGGTGAACAAGGTCGTTGATTACTATTC,2.05,1.68,1.41,0.991,1.7,3.19,2.26,2.22
CCTTGGAGGACAACAGGAGGTCAGAGCTGCCAGA,3.58,3.49,3.03,0.451,2.08,2.88,1.13,1.24
ACATACGGGTCAACGAGGTTATAGCACGCGTATA,3.66,5.55,5.24,2.49,5.71,3.82,0.951,3.69
CAAACTAGGTCACAGAGGTAAAAGTCCGTGCGTA,3.54,4.87,5.32,1.95,3.93,3.71,1.63,2.01

# Reference: the supplement of paper PMC6555819
